Laboratory results taken from the supplement of paper PMC10849652.
Of roughly 8,800 targets only a part is listed; those with a hit were picked by preference. About 0.5% of all pairs of compound and target were hits. A number with no mark means an inactive call.

Legend:
Experiment in all cases: log2 fold change, soluble protein after heating vs DMSO (PISA); higher = thermal stabilisation; K562 lysate, 10 uM; active = over 0.2 and 3.5 SD of the protein, either way, in both replicates (recomputed)
vemurafenib = compound: CCCS(=O)(=O)Nc1ccc(F)c(C(=O)c2c[nH]c3ncc(-c4ccc(Cl)cc4)cc23)c1F [vemurafenib]
How it was run: (§1)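 Following dounce homogenisation of K562 pellets in PBS pH 7.4 with 1 mM MgCl2, crude extract at 1 mg/mL protein was incubated for 30 min with 10 μM compound. Aliquots were then heated for 3 min over 48°C-58°C and pooled, NP-40 was added to 0.5% at 4°C, and soluble protein was recovered as the supernatant at 21,000xg for 90 min. Channel-sum-equalised TMTpro 16plex LC-MS/MS quantified this protein. Each value, from duplicates, is a log-two fold change in thermal stability relative to solvent controls.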

[1] = compound: CCCS(=O)(=O)Nc1ccc(F)c(C(=O)c2c[nH]c3ncc(Cl)cc23)c1F
How it was run: as §1

barasertib = compound: CCN(CCCOc1ccc2c(Nc3cc(CC(=O)Nc4cccc(F)c4)[nH]n3)ncnc2c1)CCOP(=O)(O)O [barasertib]
How it was run: as §1

[2] = compound: CC[C@@H]1C(=O)N(C)c2cnc(Nc3ccc(C(=O)NC4CCN(C)CC4)cc3OC)nc2N1C1CCCC1
How it was run: as §1

volasertib = compound: CC[C@@H]1C(=O)N(C)c2cnc(Nc3ccc(C(=O)N[C@H]4CC[C@H](N5CCN(CC6CC6)CC5)CC4)cc3OC)nc2N1C(C)C [volasertib]
How it was run: as §1

[3] = compound: CCn1c(C(=O)N(C2CC2)C2CC2)cc2c3c(ncn3C)c(Nc3cc(C)n(C)n3)nc21
How it was run: as §1

[4] = compound: CCn1cc(-c2ccnc3[nH]c(-c4cccc(CN(C)C)c4)cc23)c(-c2ccc(NC(=O)N(C)C)cc2)n1
How it was run: as §1

[5] = compound: CN1CCC(CNc2ccc3ncc(-c4cccc(OC(F)(F)F)c4)n3n2)CC1
How it was run: as §1

saracatinib = compound: CN1CCN(CCOc2cc(OC3CCOCC3)c3c(Nc4c(Cl)ccc5c4OCO5)ncnc3c2)CC1 [saracatinib]
How it was run: as §1

sotrastaurin = compound: CN1CCN(c2nc(C3=C(c4c[nH]c5ccccc45)C(=O)NC3=O)c3ccccc3n2)CC1 [sotrastaurin]
How it was run: as §1

Sequence of UniProt Q12981 (Q12981 whole entry, looked up): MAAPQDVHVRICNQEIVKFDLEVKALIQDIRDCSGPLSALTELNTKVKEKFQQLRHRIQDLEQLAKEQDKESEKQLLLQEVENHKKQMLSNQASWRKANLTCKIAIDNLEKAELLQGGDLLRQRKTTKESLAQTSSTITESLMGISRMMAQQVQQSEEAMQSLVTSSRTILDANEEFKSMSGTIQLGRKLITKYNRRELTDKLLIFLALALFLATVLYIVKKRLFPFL
Sequence of UniProt Q9UL45 (Q9UL45 whole entry, looked up): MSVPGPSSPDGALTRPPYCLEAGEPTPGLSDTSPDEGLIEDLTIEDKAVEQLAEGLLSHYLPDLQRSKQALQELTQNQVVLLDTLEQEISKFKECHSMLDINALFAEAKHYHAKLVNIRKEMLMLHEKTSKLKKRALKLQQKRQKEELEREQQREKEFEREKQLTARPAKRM
Sequence of UniProt Q13535 (Q13535 whole entry, looked up): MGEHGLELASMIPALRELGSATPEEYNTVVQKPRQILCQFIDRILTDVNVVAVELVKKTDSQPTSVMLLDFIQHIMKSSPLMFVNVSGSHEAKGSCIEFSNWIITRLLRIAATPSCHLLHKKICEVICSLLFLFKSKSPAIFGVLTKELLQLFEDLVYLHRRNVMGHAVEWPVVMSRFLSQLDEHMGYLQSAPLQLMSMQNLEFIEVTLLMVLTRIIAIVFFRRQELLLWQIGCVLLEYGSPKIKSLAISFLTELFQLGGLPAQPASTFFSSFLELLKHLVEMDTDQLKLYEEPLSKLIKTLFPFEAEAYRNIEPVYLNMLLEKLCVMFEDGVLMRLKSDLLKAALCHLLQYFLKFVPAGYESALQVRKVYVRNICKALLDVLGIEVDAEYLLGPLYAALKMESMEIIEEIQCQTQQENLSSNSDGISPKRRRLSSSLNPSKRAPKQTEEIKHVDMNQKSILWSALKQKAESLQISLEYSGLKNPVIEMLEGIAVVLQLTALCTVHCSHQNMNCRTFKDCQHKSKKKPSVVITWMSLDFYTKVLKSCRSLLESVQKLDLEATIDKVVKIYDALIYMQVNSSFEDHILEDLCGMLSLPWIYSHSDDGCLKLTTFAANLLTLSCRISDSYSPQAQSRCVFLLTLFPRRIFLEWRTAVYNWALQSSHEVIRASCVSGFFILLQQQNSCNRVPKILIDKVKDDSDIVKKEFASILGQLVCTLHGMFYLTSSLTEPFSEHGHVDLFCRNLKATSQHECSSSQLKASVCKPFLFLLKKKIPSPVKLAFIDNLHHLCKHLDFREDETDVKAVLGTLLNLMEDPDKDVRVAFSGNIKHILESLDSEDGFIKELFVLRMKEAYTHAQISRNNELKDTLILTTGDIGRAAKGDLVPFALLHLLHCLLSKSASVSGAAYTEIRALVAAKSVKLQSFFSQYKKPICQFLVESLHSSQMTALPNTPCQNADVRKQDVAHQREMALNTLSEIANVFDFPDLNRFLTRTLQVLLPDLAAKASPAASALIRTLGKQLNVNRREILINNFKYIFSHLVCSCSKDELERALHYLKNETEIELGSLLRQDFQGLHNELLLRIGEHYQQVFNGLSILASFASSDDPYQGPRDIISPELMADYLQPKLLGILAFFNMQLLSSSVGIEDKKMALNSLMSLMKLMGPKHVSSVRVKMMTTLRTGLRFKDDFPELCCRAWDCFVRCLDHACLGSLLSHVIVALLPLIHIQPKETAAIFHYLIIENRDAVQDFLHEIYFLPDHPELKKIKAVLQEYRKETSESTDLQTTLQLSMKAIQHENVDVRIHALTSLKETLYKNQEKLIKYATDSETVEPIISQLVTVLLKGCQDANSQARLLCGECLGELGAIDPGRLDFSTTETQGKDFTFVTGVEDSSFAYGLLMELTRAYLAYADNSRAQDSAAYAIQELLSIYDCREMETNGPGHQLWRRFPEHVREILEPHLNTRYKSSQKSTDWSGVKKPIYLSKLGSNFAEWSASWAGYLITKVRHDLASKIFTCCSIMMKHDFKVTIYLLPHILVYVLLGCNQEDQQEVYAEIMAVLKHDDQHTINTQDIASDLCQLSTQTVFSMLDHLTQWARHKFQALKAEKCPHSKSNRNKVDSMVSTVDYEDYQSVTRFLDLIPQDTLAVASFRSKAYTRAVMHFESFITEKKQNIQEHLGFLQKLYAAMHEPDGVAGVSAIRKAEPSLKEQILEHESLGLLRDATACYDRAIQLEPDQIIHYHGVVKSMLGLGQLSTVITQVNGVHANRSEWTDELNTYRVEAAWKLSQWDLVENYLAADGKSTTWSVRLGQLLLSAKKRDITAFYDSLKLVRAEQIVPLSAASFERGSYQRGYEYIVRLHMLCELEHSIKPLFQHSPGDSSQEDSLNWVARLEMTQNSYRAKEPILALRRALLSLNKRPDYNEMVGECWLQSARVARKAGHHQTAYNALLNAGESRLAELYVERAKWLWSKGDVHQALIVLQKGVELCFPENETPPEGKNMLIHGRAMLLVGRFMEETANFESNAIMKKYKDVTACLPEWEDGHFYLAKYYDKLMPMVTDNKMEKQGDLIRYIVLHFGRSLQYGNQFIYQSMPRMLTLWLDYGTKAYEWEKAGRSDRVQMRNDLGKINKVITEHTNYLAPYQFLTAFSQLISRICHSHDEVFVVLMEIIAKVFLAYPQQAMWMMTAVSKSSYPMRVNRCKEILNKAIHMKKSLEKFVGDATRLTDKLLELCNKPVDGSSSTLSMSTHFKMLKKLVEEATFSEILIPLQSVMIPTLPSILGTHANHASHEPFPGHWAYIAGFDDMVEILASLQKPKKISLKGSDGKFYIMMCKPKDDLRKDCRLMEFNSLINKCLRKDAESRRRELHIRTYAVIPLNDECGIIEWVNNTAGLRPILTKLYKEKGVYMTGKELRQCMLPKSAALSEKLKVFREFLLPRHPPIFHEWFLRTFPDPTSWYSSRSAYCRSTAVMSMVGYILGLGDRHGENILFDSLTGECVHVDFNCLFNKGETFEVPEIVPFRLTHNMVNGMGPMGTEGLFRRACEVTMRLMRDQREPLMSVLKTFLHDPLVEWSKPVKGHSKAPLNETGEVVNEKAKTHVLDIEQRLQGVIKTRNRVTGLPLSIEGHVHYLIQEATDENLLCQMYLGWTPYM
Sequence of UniProt Q86YS7 (Q86YS7 whole entry, looked up): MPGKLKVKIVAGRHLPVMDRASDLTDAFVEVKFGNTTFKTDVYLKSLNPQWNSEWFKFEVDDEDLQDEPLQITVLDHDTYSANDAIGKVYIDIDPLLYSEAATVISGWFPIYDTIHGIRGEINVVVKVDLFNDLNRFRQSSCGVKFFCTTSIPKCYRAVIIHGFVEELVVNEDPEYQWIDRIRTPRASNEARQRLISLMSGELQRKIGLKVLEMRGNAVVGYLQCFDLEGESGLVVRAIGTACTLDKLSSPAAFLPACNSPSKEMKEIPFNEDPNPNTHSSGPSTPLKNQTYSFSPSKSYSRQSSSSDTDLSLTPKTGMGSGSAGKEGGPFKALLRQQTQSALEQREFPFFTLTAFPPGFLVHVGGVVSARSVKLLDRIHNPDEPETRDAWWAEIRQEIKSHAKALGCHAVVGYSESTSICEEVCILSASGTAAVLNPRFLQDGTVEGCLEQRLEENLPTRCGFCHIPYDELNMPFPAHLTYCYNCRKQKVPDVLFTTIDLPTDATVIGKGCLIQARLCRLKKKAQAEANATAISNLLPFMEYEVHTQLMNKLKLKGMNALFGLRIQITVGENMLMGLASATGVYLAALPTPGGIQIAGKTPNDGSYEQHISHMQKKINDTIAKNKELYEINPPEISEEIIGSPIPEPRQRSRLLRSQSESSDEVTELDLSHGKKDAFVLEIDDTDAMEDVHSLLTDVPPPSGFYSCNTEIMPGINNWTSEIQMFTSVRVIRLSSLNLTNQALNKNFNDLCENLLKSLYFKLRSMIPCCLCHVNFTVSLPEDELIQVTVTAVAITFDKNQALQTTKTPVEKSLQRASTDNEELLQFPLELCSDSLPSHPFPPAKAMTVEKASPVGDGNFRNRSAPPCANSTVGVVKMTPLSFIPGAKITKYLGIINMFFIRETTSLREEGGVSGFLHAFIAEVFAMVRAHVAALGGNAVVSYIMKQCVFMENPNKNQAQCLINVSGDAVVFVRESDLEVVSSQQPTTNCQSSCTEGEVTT
Sequence of UniProt Q8TAP6 (Q8TAP6 whole entry, looked up): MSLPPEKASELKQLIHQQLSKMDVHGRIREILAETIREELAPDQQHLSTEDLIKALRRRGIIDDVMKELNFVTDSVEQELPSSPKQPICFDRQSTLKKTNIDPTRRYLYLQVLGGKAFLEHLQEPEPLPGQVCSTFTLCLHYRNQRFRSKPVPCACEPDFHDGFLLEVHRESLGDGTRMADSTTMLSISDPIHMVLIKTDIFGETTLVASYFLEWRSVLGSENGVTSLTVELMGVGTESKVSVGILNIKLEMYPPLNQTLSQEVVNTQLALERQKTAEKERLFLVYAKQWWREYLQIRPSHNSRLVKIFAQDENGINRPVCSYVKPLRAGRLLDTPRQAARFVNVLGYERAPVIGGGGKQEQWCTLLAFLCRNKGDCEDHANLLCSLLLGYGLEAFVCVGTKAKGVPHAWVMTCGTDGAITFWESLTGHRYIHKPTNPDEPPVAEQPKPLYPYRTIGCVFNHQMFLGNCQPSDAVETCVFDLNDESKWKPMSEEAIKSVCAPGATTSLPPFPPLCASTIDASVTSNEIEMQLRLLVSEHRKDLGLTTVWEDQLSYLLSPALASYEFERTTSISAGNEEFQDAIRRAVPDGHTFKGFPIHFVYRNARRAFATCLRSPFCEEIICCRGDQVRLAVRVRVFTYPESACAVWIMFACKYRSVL
Sequence of UniProt P33681 (P33681 whole entry, looked up): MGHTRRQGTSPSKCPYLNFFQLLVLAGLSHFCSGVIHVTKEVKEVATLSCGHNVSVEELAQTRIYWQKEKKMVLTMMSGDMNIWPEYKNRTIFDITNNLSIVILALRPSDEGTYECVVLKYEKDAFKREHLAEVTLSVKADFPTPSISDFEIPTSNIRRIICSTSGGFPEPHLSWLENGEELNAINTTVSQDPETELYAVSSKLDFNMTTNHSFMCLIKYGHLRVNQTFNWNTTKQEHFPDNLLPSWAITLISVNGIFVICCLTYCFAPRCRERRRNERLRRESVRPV

Target	log2 fold change (vemurafenib)	log2 fold change [1]	log2 fold change (barasertib)	log2 fold change [2]	log2 fold change (volasertib)	log2 fold change [3]	log2 fold change [4]	log2 fold change [5]	log2 fold change (saracatinib)	log2 fold change (sotrastaurin)
C3 (UniProt P01024)	-0.02	0.042	0.059	0.07	0.009	-0.096	-0.134	0.039	0.001	0.014
BLOC1S6 (UniProt Q9UL45)	0.005	0.007	-0.012	0.013	0.032	0.043	0.048	0.009	-0.034	-0.06
CDKN2AIP (UniProt Q9NXV6)	0.017	0.022	-0.028	0.082	-0.008	-0.026	-0.049	0.03	-0.004	0.01
CEP76 (UniProt Q8TAP6)	-0.099	-0.023	0.085	-0.093	0	-0.026	-0.04	0.053	0.047	0.085
CBX5 (UniProt P45973)	0.028	0.026	-0.025	0.018	0.016	-0.073	-0.215 (active)	0.066	0.001	0.016
BAG4 (UniProt O95429)	-0.055	0	0.048	0.004	-0.003	0.036	-0.037	0.102	0.018	-0.043
CAPN15 (UniProt O75808)	0.04	-0.046	0.077	-0.007	0.027	0.013	0.037	0.016	0.032	-0.091
CHD3 isoform 3 (UniProt Q12873)	-0.033	0.009	0.035	-0.02	-0.018	-0.039	-0.066	-0.027	0.001	0.004
CAPNS1 (UniProt P04632)	-0.032	0.021	0.11	-0.027	0.04	-0.006	-0.334 (active)	0.07	0.003	-0.012
CCNYL1 (UniProt Q8N7R7)	-0.072	0.003	-0.046	0.031	-0.046	0.012	-0.188	0.269	0.051	0.034
C2CD5 isoform 3 (UniProt Q86YS7)	0.068	0.022	0.049	0.062	-0.025	-0.069	-0.309 (active)	0.162	0.058	-0.023
CCDC186 (UniProt Q7Z3E2)	-0.007	0.069	-0.029	0.069	0.031	0.019	0.332 (active)	-0.033	-0.003	-0.054
ATR (UniProt Q13535)	0.059	0.013	0	0.017	-0.13	0.018	-0.307	0.337	0.018	0.081
C12orf45 (UniProt Q8N5I9)	-0.015	-0.017	-0.022	0.009	0.008	0.023	-0.243	0.116	-0.022	-0.026
CFDP1 (UniProt Q9UEE9)	-0.02	-0.008	-0.066	0.025	0.039	-0.015	-0.311 (active)	0.105	-0.007	0.024
BSDC1 (UniProt Q9NW68)	0.027	0.053	0.078	0.099	0.018	-0.01	-0.027	0.041	0.03	-0.019

Target	log2 fold change (vemurafenib)	log2 fold change [1]	log2 fold change (barasertib)	log2 fold change [2]	log2 fold change (volasertib)	log2 fold change [3]	log2 fold change [4]	log2 fold change [5]	log2 fold change (saracatinib)	log2 fold change (sotrastaurin)
BUB1B isoform 3 (UniProt O60566)	0.024	0.024	0.03	-0.012	-0.014	0.01	0.13	-0.05	-0.006	0.009
CAD (UniProt P27708)	0.005	0.026	-0.004	-0.037	-0.069	0.012	-0.085	0.003	-0.004	0.003
BCKDK (UniProt O14874)	-0.036	0.002	-0.028	0.203	-0.037	0.067	-0.033	0.059	0.031	0.028
CDC42EP4 (UniProt Q9H3Q1)	0.01	-0.01	0.013	0.162	0.013	-0.04	-0.021	0.042	-0.064	-0.012
ATP6V1B1 (UniProt P15313)	-0.009	-0.013	-0.012	0.016	0.03	0.006	-0.288 (active)	0.158	-0.006	0.006
CASP6 (UniProt P55212)	0.006	-0.012	-0.071	0.018	-0.017	0.025	0.242	0.013	-0.004	-0.016
C15orf41 (UniProt Q9Y2V0)	0.151	0.005	0.095	-0.089	0.041	-0.049	-0.143	0.037	-0.018	-0.016
ATG7 (UniProt O95352)	-0.031	0.014	-0.002	-0.032	-0.052	0.021	-0.058	0.091	-0.003	0.037
CCNY (UniProt Q8ND76)	-0.011	0	-0.016	-0.148	0.036	-0.103	0.032	0.037	0.063	0.025
ATM (UniProt Q13315)	-0.063	-0.004	0.041	0.005	-0.078	0.021	-0.089	0.071	-0.011	0.032
BORCS5 (UniProt Q969J3)	0.044	0.005	0.201 (active)	0.057	0.027	-0.01	0.075	-0.055	0.013	0.017
BRAF (UniProt P15056)	1.03 (active)	0.765 (active)	0.012	-0.069	-0.044	-0.023	-0.11	0.037	0.017	-0.025
AUH (UniProt Q13825)	0.083	-0.009	0.004	0.042	-0.093	0	0.1	0	-0.101	0.047
CD80 (UniProt P33681)	0.115	-0.113	–	0.063	-0.001	-0.011	0.239	-0.177	-0.069	0.032
BNIP1 (UniProt Q12981)	0.024	0	0.057	-0.032	-0.054	-0.013	0.287 (active)	-0.204	0.032	0.006
